In the library only some 11% were active in any assay of this set; here they are far more common.
FLuc inh = Photinus pyralis luciferase inhibition | actives 2.5% (n = 76,000) | Potency, µM (series often up to 115 µM), hits mostly inhibitors | P08659 | AID 1347043 | purified P. pyralis luciferase, luminescence, biochemical; note: nearly all actives have a fitted effect of over 65% in size
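Purified 10nM P. pyralis luciferase with 10uM D-luciferin and 10uM ATP in 50mM Tris acetate pH 7.5, 10mM Mg acetate, 0.01% Tween-20, 0.05% BSA. qHTS titration; luminescence read by CCD imager.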
HEK cytotox = cytotoxic compounds in HEK 293 cells; HEK 293 viability, ATP luminescence (CellTiter-Glo), 48-72 h; Potency, µM (top dose mostly 115 µM), hits mostly inhibitors; actives 6.6% (n = 94,000); note: nearly all actives have a fitted effect of over 60% in size
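Cytotoxicity was scored by loss of ATP-coupled luminescence (CellTiter-Glo) in HEK 293 cells. Compound treatment ran 48 or 72 hr at 37 degree Celsius, 5% CO2, 95% humidity.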
NPR1 antag = blocks ANP-stimulated signaling of human Npr1 receptor; P16066; actives 1.6% (n = 76,000); AID 1347048; HEK293 hNpr1 GloSensor cGMP, ANP-stimulated luminescence; Potency, µM (titrated, usually from 46.3 µM), most hits filed as inhibitors; calls by dose curve; note: nearly all actives have a fitted effect of over 60% in size
Target sequence (P16066 whole entry, looked up): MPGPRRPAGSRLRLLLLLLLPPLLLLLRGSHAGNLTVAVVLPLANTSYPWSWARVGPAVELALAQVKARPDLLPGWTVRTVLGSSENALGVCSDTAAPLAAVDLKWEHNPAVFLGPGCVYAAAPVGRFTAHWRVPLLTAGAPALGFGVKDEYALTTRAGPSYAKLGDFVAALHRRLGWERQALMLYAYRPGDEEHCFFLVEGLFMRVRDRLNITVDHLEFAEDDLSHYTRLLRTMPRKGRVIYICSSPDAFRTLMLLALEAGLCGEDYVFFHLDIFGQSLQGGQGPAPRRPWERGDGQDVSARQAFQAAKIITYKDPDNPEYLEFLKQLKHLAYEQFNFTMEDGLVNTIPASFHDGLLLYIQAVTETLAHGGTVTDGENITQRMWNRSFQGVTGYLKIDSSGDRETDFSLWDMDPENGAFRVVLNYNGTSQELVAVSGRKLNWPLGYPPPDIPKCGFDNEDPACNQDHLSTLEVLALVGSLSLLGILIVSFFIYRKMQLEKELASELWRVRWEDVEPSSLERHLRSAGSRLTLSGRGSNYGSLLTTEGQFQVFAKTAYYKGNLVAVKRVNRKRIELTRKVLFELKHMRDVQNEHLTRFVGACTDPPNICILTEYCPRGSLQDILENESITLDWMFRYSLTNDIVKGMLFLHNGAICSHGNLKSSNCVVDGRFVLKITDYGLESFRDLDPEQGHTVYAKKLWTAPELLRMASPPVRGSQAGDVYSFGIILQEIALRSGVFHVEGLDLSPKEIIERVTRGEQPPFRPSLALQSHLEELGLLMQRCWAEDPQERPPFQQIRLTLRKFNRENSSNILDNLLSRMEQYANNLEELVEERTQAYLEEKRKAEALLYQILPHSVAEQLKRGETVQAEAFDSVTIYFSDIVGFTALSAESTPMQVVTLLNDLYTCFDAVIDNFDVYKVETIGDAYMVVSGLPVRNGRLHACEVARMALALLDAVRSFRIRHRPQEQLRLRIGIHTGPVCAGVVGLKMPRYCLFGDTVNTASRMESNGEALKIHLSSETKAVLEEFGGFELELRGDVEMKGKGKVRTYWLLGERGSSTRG
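HEK293 cells stably expressing human Npr1 and cGMP GloSensor pGS-40F, loaded 2 h with 2% GloSensor reagent, given compound 30 min at room temperature. Luminescence read before and 20 min after 0.1 nM hNppA.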
NIH3T3 tox = NIH 3T3 cell cytotoxicity; NIH 3T3 viability, CellTiter-Glo ATP luminescence, 48-72 h; Potency, µM (titrated, usually from 96.7 µM), actives largely listed as inhibitors; actives 4.3% (n = 94,000); AID 1345082; note: nearly all actives have a fitted effect of over 55% in size
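ATP-dependent luminescence (CellTiter-Glo) served as the viability signal for NIH 3T3 cells treated with compound for 48 or 72 hr at 37 °C.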
NPR1 antag cnf = confirmation of human Npr1 natriuretic peptide receptor antagonists | shares compounds with NPR1 antag | actives 76% (n = 1,400) | HEK293 hNpr1 cGMP GloSensor luminescence, ANP-stimulated | Potency, µM (highest dose often 57.6 µM), hits mostly inhibitors; calls by dose curve; note: nearly all actives have a fitted effect of over 70% in size
Npr2 selectivity = hNpr2 antagonism, selectivity versus Npr1; shares compounds with NPR1 antag; HEK293 hNpr2 GloSensor cGMP luminescence, CNP-stimulated; Potency, µM (doses to about 57.6 µM), most hits filed as inhibitors; actives 67% (n = 1,400); AID 1347046; calls by dose curve; note: nearly all actives have a fitted effect of over 70% in size
FLuc counter = counter-screen for Npr1 antagonists: firefly luciferase inhibitors; shares compounds with NPR1 antag; purified FLuc enzyme, luminescence, Km substrate; Potency, µM (titrated, usually from 57.6 µM), actives largely listed as inhibitors; actives 0.7% (n = 1,400); note: series mostly up to about 58 µM
GloSensor cGMP = control cell line activity, Npr1 antagonist counter-screen | Potency, µM (series often up to 57.6 µM), hits mostly inhibitors | actives 69% (n = 1,400) | HEK293 GloSensor cGMP, SNP-stimulated, luminescence | shares compounds with NPR1 antag; calls by dose curve; note: nearly all actives have a fitted effect of over 70% in size
Large screens that a line does not name were inactive (follow-up assays come after a bar, where shown). Unless noted, calls come from the whole dose curve; as a rule, active = well fitted curve in the direction sought with a large enough effect; inconclusive = small, poorly fitted or top-dose-only effect, or another doubt; inactive = no such curve, though single readings can be large; an effect the other way counts as inactive or inconclusive.

Cc1cc(-c2nccc3c(=O)cc(N(C)C)oc23)ccn1	NIH3T3 tox inconclusive
O=C(C1CCc2ncc(-c3ccsc3)n2C1)N1CCC(Cc2ccccc2)CC1 (centres undefined)	none
Cc1ccc(NC(=O)O[C@@H]2CC[C@]3(C)[C@H](CC[C@H]4OC(=O)C[C@H]43)[C@]2(C)CO)cc1	NPR1 antag inconclusive | NPR1 antag cnf inconclusive | Npr2 selectivity inconclusive | FLuc counter inactive | GloSensor cGMP 40µM
O=C(C[C@@H]1CCNC[C@@H]1Cc1cc(-c2ccc(F)cc2)on1)NCc1ccc2c(c1)OCO2	HEK cytotox inconclusive, NIH3T3 tox inconclusive
O=C1N[C@H](CC(=O)N2CCC(Cc3ccccc3)CC2)C(=O)Nc2ccccc21	HEK cytotox inconclusive, NPR1 antag 10µM | NPR1 antag cnf 19µM | Npr2 selectivity 12µM | FLuc counter inactive | GloSensor cGMP inactive
COc1ccccc1-c1cc(C(=O)N2CCOCC2)nn2cccc12	none (no result: FLuc inh, NPR1 antag)
COc1cccc(Nc2ncc(-c3c(C)noc3C)c3c2OCC3)c1	HEK cytotox inconclusive, NIH3T3 tox inconclusive
COc1ccc(OC)c(CNC(=O)c2ccc(-c3ccc(N4CCSCC4)nc3)cc2)c1	HEK cytotox inconclusive, NPR1 antag 7.1µM, NIH3T3 tox inconclusive | NPR1 antag cnf 6.9µM | Npr2 selectivity 6.9µM | FLuc counter inactive | GloSensor cGMP 6.1µM
COc1ccccc1C(=O)N1CCC(Cc2nc(-c3ccc(F)cc3)no2)CC1	HEK cytotox inconclusive, NPR1 antag 6.3µM, NIH3T3 tox inconclusive | NPR1 antag cnf 9.7µM | Npr2 selectivity 12µM | FLuc counter inactive | GloSensor cGMP 11µM
O=C(Nc1ccc(Oc2ccccc2)cc1)O[C@@H]1CO[C@H]2[C@@H]1OC[C@@H]2NC(=S)Nc1ccccc1	HEK cytotox inconclusive, NPR1 antag 11µM, NIH3T3 tox inconclusive | NPR1 antag cnf 9.7µM | Npr2 selectivity 12µM | FLuc counter inactive | GloSensor cGMP 6.9µM
Cc1ccc(C(=O)N[C@H]2CO[C@H]3[C@@H]2OC[C@@H]3n2nnnc2Oc2ccccc2)cc1	HEK cytotox inconclusive, NPR1 antag 8.91µM, NIH3T3 tox inconclusive | NPR1 antag cnf 11.1µM | Npr2 selectivity 15.7µM | FLuc counter inactive | GloSensor cGMP 9.94µM
COc1ccccc1CC(=O)N1CCC(Cc2nc(-c3ccc(F)cc3)no2)CC1	HEK cytotox inconclusive, NPR1 antag 1.3µM, NIH3T3 tox inconclusive | NPR1 antag cnf 2.4µM | Npr2 selectivity 2.4µM | FLuc counter inactive | GloSensor cGMP 1.9µM
Cc1ccc(-c2ccc(O)cn2)c2cccnc12	HEK cytotox inconclusive, NPR1 antag inconclusive | NPR1 antag cnf inconclusive | Npr2 selectivity inconclusive | FLuc counter inactive | GloSensor cGMP inconclusive
O=S(=O)(c1cccc(F)c1)N1CCC2(CC1)CC(Cc1nc(C3CC3)no1)CCO2 (centres undefined)	HEK cytotox 44.7µM, NPR1 antag 11.2µM, NIH3T3 tox inconclusive | NPR1 antag cnf 24.3µM | Npr2 selectivity 24.3µM | FLuc counter inactive | GloSensor cGMP 21.7µM
COc1ccc(-c2cc(C[C@H]3CNCC[C@H]3CC(=O)NC(C)C)no2)cc1	none
O=C1Nc2ccccc2CN(CC2CCCCC2)C12CCNCC2	HEK cytotox 35µM, NIH3T3 tox inconclusive (no result: FLuc inh, NPR1 antag) | NPR1 antag cnf 19µM | Npr2 selectivity 6.1µM | FLuc counter inactive | GloSensor cGMP inactive
COc1ccc(-c2noc([C@@H]3CCCN3C(=O)Cc3ccccc3OC)n2)cc1	HEK cytotox inconclusive
COc1ccc(CN2CCN3C(=O)N(Cc4ccc(C)cc4)C[C@H]3C2)cc1	HEK cytotox inconclusive, NPR1 antag inconclusive, NIH3T3 tox inconclusive
COCC(=O)N[C@H]1C[C@@H](Cc2cc(CN(C)C)on2)C1(C)C	none
O=C1CCC2(CCN(c3nc4ccccc4s3)CC2)CN1Cc1cccnc1	HEK cytotox inconclusive, NPR1 antag 12.6µM | NPR1 antag cnf 17.2µM | Npr2 selectivity 19.3µM | FLuc counter inactive | GloSensor cGMP 15.3µM
COc1ccc(C(=O)N[C@H]2CO[C@H]3[C@@H]2OC[C@@H]3n2nnnc2Oc2cccc(N(C)C)c2)cc1	HEK cytotox inconclusive, NPR1 antag 7.08µM, NIH3T3 tox inconclusive | NPR1 antag cnf 12.2µM | Npr2 selectivity 12.2µM | FLuc counter inactive | GloSensor cGMP 9.68µM
COCC(=O)N1CCCC(c2nn(-c3cccc(Cl)c3)c(=O)[nH]2)C1 (centres undefined)	none
O=C(Nc1ccc(Cl)cc1)c1nc2c(o1)CCN(Cc1ccc3cn[nH]c3c1)CC2	HEK cytotox 45µM, NPR1 antag 0.56µM, NIH3T3 tox inconclusive | NPR1 antag cnf 3.5µM | Npr2 selectivity 4µM | FLuc counter inactive | GloSensor cGMP 4µM
O=C(C[C@@H]1CCNC[C@@H]1Cc1cc(-c2ccc(F)cc2)on1)NCc1cccnc1	none
O=C(NC1CCN(CCn2nc3n(c2=O)CCCC3)C1)c1cccc(Cl)c1 (centres undefined)	none (no result: FLuc inh, NPR1 antag)
Cc1cnc(C(=O)N2CCCC2c2nc(CCOCC3CCCC3)no2)cn1 (centres undefined)	NPR1 antag inconclusive | NPR1 antag cnf inactive | Npr2 selectivity inactive | FLuc counter inactive | GloSensor cGMP inactive
Cc1ccc(CNC(=O)N2CCC(c3noc(-c4ccccc4)n3)C2)cc1 (centres undefined)	HEK cytotox 39.8µM, NPR1 antag 17.8µM, NIH3T3 tox inconclusive | NPR1 antag cnf inconclusive | Npr2 selectivity 24.3µM | FLuc counter inactive | GloSensor cGMP 24.3µM
O=C(NCCc1ccccn1)c1cc2n(n1)CC(c1ccc(Br)cc1)OC2 (centres undefined)	HEK cytotox inconclusive, NPR1 antag 11µM, NIH3T3 tox inconclusive | NPR1 antag cnf 22µM | Npr2 selectivity 24µM | FLuc counter inactive | GloSensor cGMP 24µM
COc1ccc(CCC(=O)N2CCC(Cc3nc(-c4ccc(F)cc4)no3)CC2)cc1	HEK cytotox inconclusive, NPR1 antag 5.6µM, NIH3T3 tox inconclusive | NPR1 antag cnf 4.3µM | Npr2 selectivity 11µM | FLuc counter inactive | GloSensor cGMP 11µM
COc1cc(CN2CCN(c3ncnc(C)c3C)CC2CCO)cc(OC)c1 (centres undefined)	HEK cytotox inconclusive
CN(C)C(=O)C1CCCN(c2ccnc3ccnn23)C1 (centres undefined)	none (no result: FLuc inh, NPR1 antag)
C[S+](=O)([O-])N1CCC(c2nnc3n2C(C(=O)NCCc2ccc(Cl)cc2)CC3)CC1 (centres undefined)	none (no result: FLuc inh, NPR1 antag)

Screening results as filed in PubChem.
